Measured values reported in PubChem BioAssay.
For some of these results: Potency and affinity values are given separately. Activity calls are given as the source filed them.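 How the source made its calls, unless noted: active means primary screen inhibitor hit that blocks the TRPC4 channel at some tested dose, yielding a dose curve; inactive means the rest.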

Columns and labels:
[1] = test system: TRPC4 beta (transient receptor potential cation channel C4), mouse; assay: TRPC4 cation channel opening, retest – cell-based, Fluo4 calcium, HEK293 TRPC4beta/mu-opioid, duplicates, 10 µM, confirmation (AID 2426;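 active means fluorescence ratio normalized to control raised more than 50% in primary screen plus both repeat runs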;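 on activation: percent rise of integrated ratio over buffer wells lacking compound which define 0%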); settings: Fluo4 calcium fluorescence, at 10 µM; stronger effect = higher value
[2] = test system: transient receptor potential cation channel C4 beta (TRPC4), mouse; assay: TRPC4 cation channel opening, second retest – cell-based, second round, Fluo4, HEK293 TRPC4beta/mu-opioid, 1 µM, confirmation (AID 2461;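 active means primary screen active and over 50% activation in each of two duplicate runs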;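 on activation: 0% = wells without test compound as baseline of integrated fluorescence ratio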); settings: Fluo4 calcium fluorescence, at 1 µM; stronger effect = higher value
[3] = test system: TRPC4 (transient receptor potential cation channel C4 beta), mouse; assay: potentiation of DAMGO EC20 TRPC4 response – cell-based, second round, Fluo-4, HEK293 TRPC4beta/mu-opioid, 1 µM, confirmation (AID 2554;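 active means primary screen hit whose fluorescence ratio, in both repeats, exceeds the weak agonist control mean by 3 SD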); settings: DAMGO EC20, Fluo-4 calcium flux, at 1 µM; stronger effect = higher value
[4] = test system: TRPC4 beta (transient receptor potential cation channel C4), mouse; assay: potentiation of DAMGO EC20 TRPC4 response – cell-based, Fluo-4, HEK293 TRPC4beta/mu-opioid, confirmation (AID 2555;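 active means primary screen hit whose calcium fluorescence ratio, in both repeats, exceeds the weak agonist control mean by 3 SD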); settings: DAMGO EC20, Fluo-4 calcium flux, at 10 µM; stronger effect = higher value
[5] = molecular target: Short transient receptor potential channel 4 (Mus musculus) (UniProt Q9QUQ5); assay: blockers of DAMGO-evoked TRPC4 calcium flux – cell-based, Fluo4, HEK293 TRPC4beta/mu-opioid, confirmation (AID 2636;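 active means calcium signal cut by more than 3 SD below the full-agonist control yet still positive, in both repeats and the earlier primary screen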); settings: at 10 µM; stronger effect = higher value
[6] = molecular target: Short transient receptor potential channel 4 (Mus musculus) (UniProt Q9QUQ5); assay: blockers of DAMGO-evoked TRPC4 calcium flux – cell-based, second round, Fluo4, HEK293 TRPC4beta/mu-opioid, 1 µM, confirmation (AID 2637;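 active means calcium signal ratio cut to more than 3 SD under the fully stimulated control mean yet still positive, in both repeats and the primary screen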); settings: at 1 µM; stronger effect = higher value
[7] = molecular target: Short transient receptor potential channel 4 (Mus musculus) (UniProt Q9QUQ5); assay: calcium entry via TRPC4 opening agents – cell-based, HEK293 TRPC4/mu-opioid, Fluo-4 calcium, dose response (AID 434937;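 active means primary screen activator hit with a dose response curve and TRPC4 channel activation at any tested dose; inactive means no activation, no dose response, or not a primary hit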)
[8] = molecular target: Short transient receptor potential channel 4 (Mus musculus) (UniProt Q9QUQ5); assay: potentiation of DAMGO-evoked TRPC4 calcium signal – cell-based, HEK293 TRPC4/mu-opioid, Fluo-4 calcium, EC20 DAMGO, dose response (AID 434941;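 active means earlier screen potentiator hit that boosts the TRPC4 ion channel at some dose, with a dose response; inactive means no potentiation, no dose response, or not a prior hit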;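 further: calcium entry triggered by an EC20 dose of DAMGO at the co-expressed mu-opioid receptor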)
[9] = molecular target: Short transient receptor potential channel 4 (Mus musculus) (UniProt Q9QUQ5); assay: block of DAMGO-driven TRPC4 calcium entry – cell-based, HEK293 TRPC4/mu-opioid, Fluo-4 calcium, dose response (AID 434942)
[10] = molecular target: Short transient receptor potential channel 6 (Mus musculus) (UniProt Q61143); assay: TRPC6 blockade by TRPC4 inhibitor hits – cell-based, HEK293, membrane potential dye, duplicate, selectivity assay for TRPC4 inhibitor project, confirmation (AID 434948;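 active means active in primary screen and both duplicates, each dropping signal beyond three positive-control SD with fluorescence still positive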); settings: HEK293 TRPC6, membrane potential dye fluorescence, at 10 µM; inhibition: stronger effect = higher value, stimulated with maximal-effect acetylcholine unless noted; outcome: stimulated with maximal-effect acetylcholine unless noted
[11] = molecular target: Short transient receptor potential channel 6 (Mus musculus) (UniProt Q61143); assay: TRPC6 opening by TRPC4 activator hits – cell-based, HEK293, membrane potential dye, duplicate, selectivity assay for TRPC4 activator project, confirmation (AID 434950;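 active means membrane potential signal rise above negative control mean plus 3 SD in both duplicates, also active in the earlier TRPC4 screen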;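 on activation: 0% = buffer only wells and 100% = acetylcholine maximal-effect wells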); settings: HEK293 TRPC6, membrane potential fluorescence, at 10 µM; activation: stronger effect = higher value; outcome: activation
[12] = molecular target: Short transient receptor potential channel 6 (Mus musculus) (UniProt Q61143); assay: positive modulators of mouse TRPC6 channel – HEK293 cells, membrane potential dye, duplicate, selectivity assay for TRPC4 potentiator project, confirmation (AID 434952;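 active means compound raising the membrane signal above positive-control mean plus 3 SD in both repeats, and a primary screen hit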); settings: HEK293 TRPC6, membrane potential dye fluorescence, at 10 µM; maximal acetylcholine added after compound unless noted
[13] = molecular target: Short transient receptor potential channel 4 (Mus musculus) (UniProt Q9QUQ5); assay: calcium flux activators in TRPC4/5HT1a cells, counter-screen for TRPC4 activator project, cell-based, second counter screen, HEK293 TRPC4/5HT1a, Fluo-4 (AID 434977;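 active means calcium signal rise above buffer-control mean plus 5 SD in both duplicates, and also a hit in the primary screen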;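 on activation: plate controls were assay buffer for no effect and maximal serotonin response for full effect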); settings: Fluo-4 calcium flux, at 10 µM; stronger effect = higher value
[14] = serotonin-gated TRPC4 signal block – cell-based, second counter screen, HEK293 TRPC4/5HT1a, Fluo-4, counter-screen for TRPC4 inhibitor project, confirmation (AID 434978;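 active means primary screen active whose calcium signal fell more than 3 SD beyond the full-serotonin control mean in both duplicate plates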;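 further: serotonin given first at submaximal then at maximal dose after compound preincubation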); settings: Fluo-4 calcium flux, at 10 µM; inhibition: stronger effect = higher value, serotonin added to trigger calcium flux unless noted; outcome: serotonin added to trigger calcium flux unless noted
[15] = test system: TRPC4 (mouse), co-expressed with 5HT1a in HEK293; assay: enhancement of serotonin-evoked TRPC4 response – cell-based, second counter screen, HEK293 TRPC4/5HT1a, Fluo-4, counter-screen for TRPC4 potentiator project, confirmation (AID 434979;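 active means signal rise over 3 SD above mean of control wells given weak agonist, in both repeats and first screen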); settings: Fluo-4 calcium flux, at 10 µM; outcome: serotonin added at its EC20 dose unless noted; potentiation: stronger effect = higher value, serotonin added at its EC20 dose unless noted
[16] = nonspecific calcium rise without TRPC4 – cell-based, HEK293 mu-opioid receptor line, counter-screen for TRPC4 activator project, confirmation (AID 449723;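 active means hit in primary screen, with calcium signal over 5 SD above buffer well mean in both duplicates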;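 further: counter screen cells carry the mu-opioid receptor alone and lack TRPC4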); settings: HEK293 mu-opioid cells, Fluo-4 calcium fluorescence, at 10 µM; stronger effect = higher value
[17] = nonspecific potentiation of DAMGO calcium response – cell-based, HEK293 mu-opioid receptor line, counter-screen for TRPC4 allosteric potentiator project, confirmation (AID 449724;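 active means calcium signal rise more than 3 SD above the low-dose agonist control mean, in both duplicate plates and the primary screen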); settings: HEK293 mu-opioid receptor cells, Fluo-4 calcium flux, at 10 µM; compound added before EC20 DAMGO stimulus unless noted

Sequence of Short transient receptor potential channel 4 (Mus musculus) (Q9QUQ5 whole entry, looked up): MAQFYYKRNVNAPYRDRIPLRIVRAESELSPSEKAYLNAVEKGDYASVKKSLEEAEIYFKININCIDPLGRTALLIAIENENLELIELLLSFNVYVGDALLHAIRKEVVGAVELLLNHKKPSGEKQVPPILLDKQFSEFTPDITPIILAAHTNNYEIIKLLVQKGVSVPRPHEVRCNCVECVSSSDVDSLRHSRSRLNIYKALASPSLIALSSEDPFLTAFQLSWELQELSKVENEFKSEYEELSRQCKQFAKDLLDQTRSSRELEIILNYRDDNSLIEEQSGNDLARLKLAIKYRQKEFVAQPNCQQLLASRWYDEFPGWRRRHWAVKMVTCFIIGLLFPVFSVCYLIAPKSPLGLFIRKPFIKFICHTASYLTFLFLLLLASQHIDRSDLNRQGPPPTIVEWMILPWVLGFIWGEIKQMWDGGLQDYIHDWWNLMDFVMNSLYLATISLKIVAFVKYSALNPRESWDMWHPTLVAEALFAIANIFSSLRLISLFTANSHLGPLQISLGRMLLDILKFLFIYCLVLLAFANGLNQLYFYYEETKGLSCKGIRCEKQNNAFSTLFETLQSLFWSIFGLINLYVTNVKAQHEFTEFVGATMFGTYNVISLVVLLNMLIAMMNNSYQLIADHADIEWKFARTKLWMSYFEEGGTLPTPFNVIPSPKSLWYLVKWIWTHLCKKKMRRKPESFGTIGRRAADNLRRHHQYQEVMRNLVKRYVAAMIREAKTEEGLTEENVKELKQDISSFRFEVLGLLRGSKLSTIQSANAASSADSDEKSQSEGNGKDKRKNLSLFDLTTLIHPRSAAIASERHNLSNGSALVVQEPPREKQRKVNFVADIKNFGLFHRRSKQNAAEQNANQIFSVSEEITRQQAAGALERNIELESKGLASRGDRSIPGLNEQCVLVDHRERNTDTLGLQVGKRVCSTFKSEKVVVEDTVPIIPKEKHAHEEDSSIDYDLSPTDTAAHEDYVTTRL
Sequence of Short transient receptor potential channel 6 (Mus musculus) (Q61143 whole entry, looked up): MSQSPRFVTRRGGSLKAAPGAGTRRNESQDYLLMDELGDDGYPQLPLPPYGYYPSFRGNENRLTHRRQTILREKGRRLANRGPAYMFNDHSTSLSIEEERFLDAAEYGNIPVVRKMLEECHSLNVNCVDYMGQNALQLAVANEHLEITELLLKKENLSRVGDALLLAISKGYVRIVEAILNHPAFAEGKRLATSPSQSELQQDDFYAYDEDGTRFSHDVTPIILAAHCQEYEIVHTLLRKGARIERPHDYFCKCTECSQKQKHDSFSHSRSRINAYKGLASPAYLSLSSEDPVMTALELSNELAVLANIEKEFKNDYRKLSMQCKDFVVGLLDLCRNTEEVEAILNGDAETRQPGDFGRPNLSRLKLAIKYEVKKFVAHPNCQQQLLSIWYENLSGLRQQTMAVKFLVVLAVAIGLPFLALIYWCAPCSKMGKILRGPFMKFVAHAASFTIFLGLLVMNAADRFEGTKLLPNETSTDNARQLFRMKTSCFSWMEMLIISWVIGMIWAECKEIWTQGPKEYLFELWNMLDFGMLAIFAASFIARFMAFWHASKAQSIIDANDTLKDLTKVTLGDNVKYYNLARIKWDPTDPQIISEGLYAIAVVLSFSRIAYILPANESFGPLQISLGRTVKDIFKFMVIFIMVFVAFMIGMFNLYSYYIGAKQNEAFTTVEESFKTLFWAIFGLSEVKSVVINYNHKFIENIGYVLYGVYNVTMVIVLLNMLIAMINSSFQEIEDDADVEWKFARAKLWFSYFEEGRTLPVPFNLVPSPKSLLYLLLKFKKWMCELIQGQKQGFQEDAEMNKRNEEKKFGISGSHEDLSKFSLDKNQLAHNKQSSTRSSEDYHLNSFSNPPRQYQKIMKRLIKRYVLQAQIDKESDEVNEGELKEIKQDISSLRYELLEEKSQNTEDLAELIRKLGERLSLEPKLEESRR

Cc1ccc(-c2nc(N(C)C3CCN(C)CC3)c3ccccc3n2)cc1
outcome [1]: inactive | outcome [2]: inactive | potentiation [3]: 14% (active) | potentiation [4]: 24% (active) | outcome [5]: inactive | outcome [6]: inactive | outcome [7]: inactive | outcome [8]: inactive | outcome [9]: inactive | outcome [10]: inactive | outcome [11]: inactive | outcome [12]: inactive | outcome [13]: inactive | outcome [14]: inactive | potentiation [15]: 34.7% (active) | outcome [16]: inactive | outcome [17]: inactive

Nc1c([N+](=O)[O-])cc(F)c(N2CCNCC2)c1Br
outcome [1]: inactive | outcome [2]: inactive | outcome [3]: inactive | outcome [4]: inactive | outcome [5]: inactive | outcome [6]: inactive | outcome [7]: inactive | outcome [8]: inactive | outcome [9]: inactive | outcome [10]: inactive | outcome [11]: inactive | outcome [12]: inactive | outcome [13]: inactive | outcome [14]: inactive | potentiation [15]: 22.5% (active) | outcome [16]: inactive | outcome [17]: inactive

C=CCOC(=O)C1=C(C)OC(N)=C(C#N)[C@@]12C(=O)N(CC(N)=O)c1ccccc12
outcome [1]: inactive | outcome [2]: inactive | outcome [3]: inactive | potentiation [4]: 26% (active) | outcome [5]: inactive | outcome [6]: inactive | outcome [7]: inactive | outcome [8]: inactive | outcome [9]: inactive | outcome [10]: inactive | outcome [11]: inactive | outcome [12]: inactive | outcome [13]: inactive | outcome [14]: inactive | potentiation [15]: 7.13% (active) | outcome [16]: inactive | outcome [17]: inactive

CCn1ccnc1CN1CCCC(C(=O)c2cccc(C(F)(F)F)c2)C1 (centres undefined)
outcome [1]: inactive | outcome [2]: inactive | outcome [3]: inactive | outcome [4]: inactive | outcome [5]: inactive | outcome [6]: inactive | outcome [7]: inactive | outcome [8]: inactive | outcome [9]: inactive | outcome [10]: inactive | outcome [11]: inactive | outcome [12]: inactive | outcome [13]: inactive | outcome [14]: inactive | outcome [15]: inactive | outcome [16]: inactive | outcome [17]: inactive

FC(F)(F)c1ccc(CN2CCNCC2)cc1
outcome [1]: inactive | outcome [2]: inactive | potentiation [3]: 26% (active) | potentiation [4]: 22% (active) | outcome [5]: inactive | outcome [6]: inactive | outcome [7]: inactive | outcome [8]: inactive | outcome [9]: inactive | outcome [10]: inactive [setting not given] | outcome [11]: inactive | outcome [12]: inactive [setting not given] | outcome [13]: inactive | outcome [14]: inactive [setting not given] | potentiation [15]: 25.6% [stronger effect = higher value] (active) | outcome [16]: inactive | outcome [17]: inactive [setting not given]

c1ccc2sc(N3CCNCC3)nc2c1
activation [1]: 97% (active) | activation [2]: 78% (active) | outcome [3]: inactive | outcome [4]: inactive | outcome [5]: inactive | outcome [6]: inactive | outcome [8]: inactive | outcome [9]: inactive | outcome [10]: inactive | activation [11]: 29.5% (active) | outcome [12]: inactive | activation [13]: 51.8% (active) | outcome [14]: inactive | outcome [15]: inactive | outcome [16]: inactive | outcome [17]: inactive

Cc1ccc(-n2cc(CNC(C)Cc3cnccn3)c(-c3cccc(C)c3)n2)cc1 (centres undefined)
activation [1]: 146% (active) | outcome [2]: inactive | outcome [3]: inactive | outcome [4]: inactive | outcome [5]: inactive | outcome [6]: inactive | outcome [8]: inactive | outcome [9]: inactive | outcome [10]: inactive | activation [11]: 42.5% (active) | outcome [12]: inactive | outcome [13]: inactive | outcome [14]: inactive | outcome [15]: inactive | outcome [16]: inactive | outcome [17]: inactive

CN(C)C(CNC(=O)Cc1ccc(Br)cc1)c1ccccc1 (centres undefined)
activation [1]: 96% (active) | activation [2]: 133% (active) | outcome [3]: inactive | outcome [4]: inactive | outcome [5]: inactive | outcome [6]: inactive | outcome [8]: inactive | outcome [9]: inactive | outcome [10]: inactive | activation [11]: 38.5% (active) | outcome [12]: inactive | outcome [13]: inactive | outcome [14]: inactive | outcome [15]: inactive | outcome [16]: inactive | outcome [17]: inactive

COc1ccc(C(=O)C2CCCN(C3CSCCSC3)C2)cc1OC (centres undefined)
activation [1]: 166% (active) | activation [2]: 86% (active) | outcome [3]: inactive | outcome [4]: inactive | outcome [5]: inactive | outcome [6]: inactive | outcome [8]: inactive | outcome [9]: inactive | outcome [10]: inactive | activation [11]: 33.5% (active) | outcome [12]: inactive | activation [13]: 87.7% (active) | outcome [14]: inactive | outcome [15]: inactive | outcome [16]: inactive | outcome [17]: inactive

CCN(CC)c1ccc(/C=C/[N+](=O)[O-])cc1
activation [1]: 96% (active) | outcome [2]: inactive | outcome [3]: inactive | outcome [4]: inactive | outcome [5]: inactive | outcome [6]: inactive | outcome [8]: inactive | outcome [9]: inactive | outcome [10]: inactive | activation [11]: 906% (active) | outcome [12]: inactive | activation [13]: 67.9% (active) | outcome [14]: inactive | outcome [15]: inactive | activation [16]: 113% (active) | outcome [17]: inactive

CN1CCN(c2ccc([N+](=O)[O-])c3cccnc23)CC1
activation [1]: 85% (active) | activation [2]: 78% (active) | potentiation [3]: 33% (active) | potentiation [4]: 26% (active) | outcome [5]: inactive | outcome [6]: inactive | outcome [8]: inactive | outcome [9]: inactive | outcome [10]: inactive | outcome [11]: inactive | outcome [12]: inactive | activation [13]: 25.7% (active) | outcome [14]: inactive | potentiation [15]: 16.9% (active) | outcome [16]: inactive | outcome [17]: inactive

CN(C)C(CNC(=O)Cc1c(Cl)cccc1Cl)c1ccccc1 (centres undefined)
activation [1]: 148% (active) | activation [2]: 86% (active) | outcome [3]: inactive | outcome [4]: inactive | outcome [5]: inactive | outcome [6]: inactive | outcome [8]: inactive | outcome [9]: inactive | outcome [10]: inactive | activation [11]: 57.5% (active) | outcome [12]: inactive | outcome [13]: inactive | outcome [14]: inactive | outcome [15]: inactive | outcome [16]: inactive | outcome [17]: inactive

O=[N+]([O-])c1ccc(N2CCCNCC2)c2ncccc12
activation [1]: 133% (active) | activation [2]: 139% (active) | outcome [3]: inactive | outcome [4]: inactive | outcome [5]: inactive | outcome [6]: inactive | outcome [8]: inactive | outcome [9]: inactive | outcome [10]: inactive | outcome [11]: inactive | outcome [12]: inactive | activation [13]: 55.8% (active) | outcome [14]: inactive | outcome [15]: inactive | outcome [16]: inactive | outcome [17]: inactive

O=[N+]([O-])c1ccc(N2CCNCC2)c(Cl)c1
outcome [1]: inactive | outcome [2]: inactive | potentiation [3]: 26% (active) | potentiation [4]: 28% (active) | outcome [5]: inactive | outcome [6]: inactive | outcome [8]: inactive | outcome [9]: inactive | outcome [10]: inactive | outcome [11]: inactive | outcome [12]: inactive | activation [13]: 5.58% (active) | outcome [14]: inactive | outcome [15]: inactive | outcome [16]: inactive | outcome [17]: inactive
